Screening data as filed in PubChem.
KB-3-1 cytotox: qHTS assay for MDR1-selective chemotherapeutics: Primary screen using the parental adenocarcinoma cell KB-3-1; hit rate 1.4% among 400,000; Potency, µM (top dose mostly 46.1 µM), most hits filed as cytotoxic; KB-3-1 viability, CellTiter-Glo ATP luminescence, 72 h; also: % is scaled to controls: 0 for no effect and ±100 for the full control effect; nearly all actives have a fitted effect of over 60% in size
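Parental KB-3-1 viability, qHTS format: 72 h compound exposure, 37 °C; CellTiter-Glo; media-only wells and DMSO plates as controls; concentration-effect fits on corrected data.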
SW480 rereplic: A quantitative high throughput screen for small molecules that induce DNA re-replication in SW480 colon adenocarcinoma cells; SW480 DNA re-replication, Hoechst DNA content imaging, 48 h; Potency, µM (titrated, usually from 46.1 µM), for the others: top-dose re-replication activation, hits mostly activators; hit rate 1.8% among 340,000; also: % of control where 0% means no effect; nearly all actives have a fitted effect of over 55% in size
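First, 250 cells per well were seeded. Next, compound or vehicle (23 nL) was pinned in, plates sat 48 hr at 37 C. Finally Hoechst was added for 40 min before fluorescence scanning.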
ELG1 repair inh: qHTS screen for small molecules that inhibit ELG1-dependent DNA repair in human embryonic kidney (HEK293T) cells expressing luciferase-tagged ELG1; AID 504467, 2011; HEK293T ELG1-luciferase reporter, luminescence, 16 h; DNA damage induced by 5-fluorouridine; hit rate 2.3% among 330,000; Potency, µM (top dose mostly 46.1 µM), inactives show at the highest dose activity change, negative = inhibition, most hits filed as inhibitors; also: % is scaled to controls: 0 for no effect and ±100 for the full control effect; nearly all actives have a fitted effect of over 55% in size
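Overnight (16 hr) co-exposure of 2,000 cells/well to 5-fluorouridine and compound at 37 °C preceded detection. Luciferase was quantified via ONE-Glo luminescence; loss of signal denotes inhibition.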
KB-V1 cytotox: qHTS assay for MDR1-selective chemotherapeutics: Primary screen using the drug-selected MDR subline cells KB-V1; AID 1347076, 2019; KB-V1 MDR cells viability, CellTiter-Glo, 72 h; Potency, µM (doses to about 46.1 µM), most hits filed as cytotoxic; hit rate 3.4% among 400,000; also: % is scaled to controls: 0 for no effect and ±100 for the full control effect; nearly all actives have a fitted effect of over 60% in size
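In this primary screen, KB-V1 cells overexpressing P-gp are incubated with library compounds (lowest to highest concentration) for 72 h at 37 degrees C before a luminescent ATP viability read.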
MCF10A rerep: A quantitative high throughput screen for small molecules that induce DNA re-replication in MCF 10a normal breast cells; MCF 10A DNA re-replication, Hoechst nuclear intensity, 48 h; Potency, µM (top dose mostly 46.1 µM), for inactives: top-dose activity, positive = re-replication, most hits filed as activators; hit rate 2.9% among 350,000; AID 624296, 2012; also: % of control where 0% means no effect; nearly all actives have a fitted effect of over 50% in size
Active calls of the source: *; i = inactive; ? = inconclusive; . = not tested or not shown. An excerpt weighted towards active compounds, which were near 8.2% of everything screened. Calls follow the shape of the dose curve; as a rule, active = well fitted curve in the direction sought with a large enough effect; inconclusive = small, poorly fitted or top-dose-only effect, or another doubt; inactive = no such curve, though single readings can be large; an effect the other way counts as inactive or inconclusive. Potency is read from the fitted curve at half-maximal effect.

SMILES | KB-3-1 cytotox | SW480 rereplic | ELG1 repair inh | KB-V1 cytotox | MCF10A rerep
CCc1cc(C(=O)N2CCN(S(=O)(=O)c3ccccc3F)CC2)sc1C | i | 11% | -14% | i | 6%
NC(=NCCc1ccc(Cl)cc1)NS(=O)(=O)c1ccc(F)cc1 | ? | -16% | ? | 15µM* | -11%
CC(OC(=O)c1nsc(Cl)c1Cl)C(=O)NCCc1ccccc1 (stereo unspecified) | i | 0% | 11% | i | -3%
O=C(N/N=C/c1ccc2c(c1)OCO2)c1ccc2c(c1)OCCO2 | 16µM* | ? | ? | i | ?
O=C(O)c1ccc(N/N=C/C2=C(N3CCOCC3)C(=C\c3ccccc3)/CC2)cc1 | i | 18µM* | ? | i | ?
COc1cc2c(cc1OC)[C@@H](NC(=O)CCc1ccccc1)[C@H](O)C2 | i | -68% | 4% | i | -3%
Cc1cccc(N=c2oc3cc(O)ccc3cc2C(N)=O)c1 | i | ? | 4.6µM* | ? | ?
CSc1nc(N2CCN(C)CC2)c2c(c1C#N)CC(C)(C)OC2 | i | -59% | 8.2µM* | ? | ?
COc1ccc(C(=O)OCc2ccccc2F)cc1S(=O)(=O)N1CCCC1 | i | -4% | ? | 16µM* | 4%
O=C(NCCN1CCOCC1)NC1(C(F)(F)F)Oc2ccc(Cl)cc2O1 (stereo unspecified) | 4.6µM* | 9% | -20% | ? | 20%
CC(=O)c1cccc(NC(=O)C2Cc3c(-c4cccc(C(C)=O)c4)ccnc3O2)c1 (stereo unspecified) | i | . | . | 21µM* | .
Cc1ccc(OCc2nnc(SCc3nc4ccccc4[nH]3)n2Cc2ccco2)cc1 | ? | 4% | 9.2µM* | ? | 10%
CCOC(=O)c1[nH]c2ccc(OC)cc2c1NC(=S)N1CCN(c2cccc(C)c2C)CC1 | i | ? | 13µM* | i | 15µM*
Nc1ccncc1N | 21µM* | ? | 10% | ? | ?
Cc1ccccc1C(=O)Nc1cccc(NC(=O)c2ccc(C(C)(C)C)cc2)c1 | ? | . | . | i | .
CCOc1ccc(CCNC(=O)CCCn2nc(C)c3sc4ccccc4c3c2=O)cc1OCC | i | . | . | i | .
COc1ccc(S(=O)(=O)NCc2ccccn2)cc1NC(=O)c1ccccc1F | 1.5µM* | 5.8µM* | ? | 1.8µM* | 13µM*
c1ccc(CCNc2nc(-c3ccccn3)nc3ccccc23)cc1 | 12µM* | ? | 4.1µM* | i | 11%
Cc1cc(Cl)ccc1OCC(O)CNCCc1ccc(S(N)(=O)=O)cc1 (stereo unspecified) | i | ? | -12% | i | ?
N#Cc1c(NC(=O)c2ccc(Br)o2)n(-c2ccccc2)c2nc3ccccc3nc12 | i | ? | ? | i | ?
CCC1CCCCN1C(=O)COc1cccc2c1CCN(C)C2=O (stereo unspecified) | i | -5% | ? | 21µM* | -4%
COc1ccc(C2CC(=O)Nc3c2c(=O)[nH]c2nc4ccccc4n32)cc1 (stereo unspecified) | ? | . | . | i | .
CCNC(=S)NNC(=O)c1ccccn1 | i | -324% | -20% | 12µM* | 21%
Cc1nc(N/N=C/c2ccccn2)sc1C | 26µM* | 21µM* | ? | ? | ?
O=C(Nc1ccccc1)NC1CCCc2ccccc21 (stereo unspecified) | i | 1.2µM* | -15% | i | -2%
SMILES | KB-3-1 cytotox | SW480 rereplic | ELG1 repair inh | KB-V1 cytotox | MCF10A rerep
COc1ccc(-n2c(=O)c3ccc(C(=O)NCc4ccc(C)cc4)cc3n(Cc3cccc(Cl)c3)c2=O)cc1 | i | . | . | i | .
NC(=O)c1ccccc1NC(=O)C(c1ccccc1)c1ccccc1 | i | -6% | . | i | ?
CCOC(=O)N1CCN(C(=O)c2ccc(Cn3c(=S)[nH]c4cc5c(cc4c3=O)OCO5)cc2)CC1 | i | 10% | 23µM* | ? | 13%
O=C(Cc1csc(N2CCOCC2)n1)N/N=C/c1ccc(Cl)cc1Cl | i | 1% | 23µM* | ? | 15%
O=C(O)c1ccc(-c2nc3ccccc3[nH]2)cc1 | i | 4% | 25% | i | 11%
COC(=O)[C@@H]1CC[C@H](C)[C@@H](c2ccc(C)cc2)N1C(=O)c1ccc(/C=N/O[C@@H](C)c2cn([C@H](CO)Cc3ccccc3)nn2)cc1 | . | ? | 15µM* | . | ?
Cc1cc(C)n2nc(SCC(=O)Nc3ccccc3)nc2n1 | i | -1% | -2% | ? | 1%
COc1ccc2c(c1)c(=O)c(S(=O)(=O)c1ccccc1)cn2CC(=O)Nc1ccc(C)c(Cl)c1 | i | . | . | i | .
CCN(CC)c1ccc(/C=N/Nc2nc3ccccc3[nH]2)cc1 | i | 21µM* | ? | i | 9.2µM*
S=C(Nc1ccc(Nc2ccccc2)cc1)NC1CCCCCC1 | ? | 21µM* | ? | ? | 13%
O=c1c2c3nc4ccccc4nc3n(-c3ccc4c(c3)OCCO4)c2ncn1CC1CCCO1 (stereo unspecified) | . | . | -11% | . | .
O=C(CSc1nc2nn(-c3ccccc3)c(=O)c-2c2n1CCCCC2)c1ccc(O)c(O)c1 | ? | ? | 18µM* | ? | 7%
CN1CCN(CCCNC(=O)c2ccc(/C=C3/Sc4ccccc4N(Cc4cccc(Cl)c4)C3=O)cc2)CC1 | i | ? | ? | ? | ?
Cc1oncc1C(=O)Nc1ccc2ccccc2c1 | i | -8% | ? | ? | -2%
CCOc1ccc(NC(=O)CN(c2ccccc2OCC)S(=O)(=O)c2ccccc2)cc1 | i | . | . | i | .
COc1ccccc1-c1sc2ccccc2c1-c1ccc(O)cc1 | i | 16µM* | -1% | i | ?
CC(C)(C#CC(O)(c1ccccc1)c1ccccc1)N1CCCC1 | i | -7% | 1% | i | 0.82µM*
N=C(N)SCc1nc2ccccc2c(=O)n1-c1ccccc1Cl | i | -4% | ? | 23µM* | ?
N#Cc1nc(COc2ccccc2)oc1NCCN1CCOCC1 | i | 7% | 0% | i | 1%
CC(C)CNC(=O)c1ccccc1NC(=O)Nc1ccccc1 | i | -5% | -3% | i | 11%
O=C(Nc1ccc(Cl)cn1)c1cccc(S(=O)(=O)N2CCCC2)c1 | i | -13% | 0% | 16µM* | 5%
COC(=O)c1c(NC(=O)/C=C/C(=O)O)sc(Cc2ccccc2)c1C | ? | ? | -9% | ? | 15µM*
CCCCN(C)CCCNC(=O)CN1C(=O)COc2ccc(S(=O)(=O)N3CCC(C)CC3)cc21 | i | . | . | i | .
Cc1ccc2oc(C(=O)N(Cc3cccc(F)c3)C3CCS(=O)(=O)C3)c(C)c2c1 (stereo unspecified) | i | . | . | i | .
CCN(CC(=O)Nc1c(F)cccc1F)C(=O)c1cccn1C | i | . | . | i | .
COc1ccc(Cl)cc1NC(=O)Cn1c(=O)n(-c2ccc(C)cc2)c(=O)c2ccc(C(=O)NCc3ccccc3Cl)cc21 | i | . | . | ? | .
